Assay [1] can be described thus: Nuclear factor erythroid 2-related factor 2/antioxidant responsive element (Nrf2/ARE) small molecule agonists: qHTS cell viability counter screen in human keratinocytes (AID 1919968; active = well fitted curve in the direction sought with a large enough effect in the repeat runs; an effect the other way counts as inactive or inconclusive; note: nearly all actives have a fitted effect of over 55% in size; note: potency is the fitted concentration of half-maximal effect). In short, it runs like this: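 Stably transfected HaCaT (KeratinoSens), 1,500/well. Test agents in DMSO were applied for 23 h, 37 C/5% CO2. CellTiter-Fluor was incubated 1 h before the fluorescence read.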
A general note: In qHTS, concentration-response curves come from the screen itself.

Assay [2] can be described thus: Nuclear factor erythroid 2-related factor 2/antioxidant responsive element (Nrf2/ARE) small molecule agonists: luciferase reporter gene qHTS assay in human keratinocytes (AID 1919969; note: nearly all actives have a fitted effect of over 35% in size; note: potency is the fitted concentration of half-maximal effect). (In a reporter assay the amount or activity of a reporter protein is the signal.)
In assay [3] the target is Gonadotropin-releasing hormone receptor (Homo sapiens) (UniProt P30968). Nature of the assay: Human gonadotropin-releasing hormone receptor (GnRHR) small molecule agonists, calcium flux assay in GnRHR-HEK293 cells (AID 1920063). Note: nearly all actives have a fitted effect of over 35% in size. In short, it runs like this:
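Stable human GnRHR HEK293 line. 18 h plating, then calcium dye for 1 h at 37 C. Agonist-mode compound addition from DMSO stocks; fluorescence monitored 3 min.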

Assay [4] addresses KiSS-1 receptor (Homo sapiens) (UniProt Q969F8). Description: Human kisspeptin (KISS1R) small molecule agonists, calcium flux assay in KISS1R-HEK293 cells (AID 1920064; active = well fitted curve in the direction sought with a large enough effect in the repeat runs; an effect the other way counts as inactive or inconclusive). In short, it runs like this:
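After overnight (18 h) culture at 37 C/5% CO2, human KISS1R-HEK293 cells received calcium dye for 1 h, then test compound; emission at 540 nm (excitation 480 nm) was tracked for 3 min.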

Assay [5] is described as follows: G protein-coupled receptor (GPCR) small molecule agonists, calcium flux assay: HEK293 wild type cell line counter screen (AID 1920065). An outline of the steps: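 Following 18 h incubation at 37 C/5% CO2, plates got calcium dye for 1 h; compounds, ATP or DMSO were then pinned in and fluorescence followed kinetically (480/540 nm).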
For orientation: Calcium flux is commonly read through the fluorescence of an indicator in the cells.

Assay [6] in a line: p53 small molecule agonists, cell-based qHTS assay with human liver microsomes (AID 1963577). In short, it runs like this:
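Compounds act here after metabolic activation: human liver microsomes and NADPH, both at 0.5 mg/mL final, were co-added to p53RE-bla cells. Incubation ran 16 h at 37 C, followed by LiveBLAzer detection.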

A short description of assay [7]: p53 small molecule agonists, cell-based qHTS assay with human liver microsomes: qHTS cell viability counter screen (AID 1963579). Note: nearly all actives have a fitted effect of over 45% in size. In short, it runs like this:
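Cells carrying the p53 response-element beta-lactamase reporter are treated for 16 h at 37 C with test compounds in the presence of human liver microsomes and NADPH (both 0.5 mg/mL final); ATP-based CellTiter-Glo luminescence then reports viability.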

A short description of assay [8]: p53 small molecule agonists, cell-based qHTS assay with rat liver microsomes: qHTS cell viability counter screen (AID 1963580). Note: nearly all actives have a fitted effect of over 45% in size. In short, it runs like this: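 Luminescent ATP readout (CellTiter-Glo, 30 min at room temperature) reports viability of p53RE-bla HCT-116 cells after 16 h at 37 C with test compounds under metabolic activation by rat liver microsomes and NADPH at 0.5 mg/mL final each.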

Assay [9] in a line: p53 small molecule agonists, cell-based qHTS assay: qHTS cell viability counter screen (AID 1963581). Note: nearly all actives have a fitted effect of over 45% in size. An outline of the steps: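 qHTS counter screen: 16 h compound exposure at 37 C of p53RE-bla HCT-116 cells (4,000 per well, seeded 5 h prior), cell viability by ATP luminescence.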
The nature of assay [10]: p53 small molecule agonists, cell-based qHTS assay (AID 1963582; active = well fitted activation curve with a large enough effect in the signal ratio in the repeat runs, not every such curve was filed as active; the % refers to the signal ratio). In short, it runs like this:
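Measured: fluorescence from cleaved LiveBLAzer substrate. System: p53RE-bla cells, 16 h compound treatment at 37 C, 2 h substrate step at room temperature.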

Assay [11] deals with 5-hydroxytryptamine receptor 2A (Homo sapiens) (UniProt P28223). Description: 5-hydroxytryptamine receptor 2A (HTR2A) small molecule antagonists, cell-based qHTS assay (AID 1963586). Note: nearly all actives have a fitted effect of over 45% in size. An outline of the steps:
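CHO cells stably expressing human HTR2A were plated for 18 h at 37 C, then loaded with calcium dye for 1 h. Compounds were preincubated 5 min at room temperature before DOI (4 nM solution) was added. Kinetic fluorescence was read for 3 min.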

Assay [12] has the same target. Nature of the assay: 5-hydroxytryptamine receptor 2A (HTR2A) small molecule agonists, cell-based qHTS assay (AID 1963587). Note: nearly all actives have a fitted effect of over 30% in size. An outline of the steps: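 HTR2A-CHO cells, plated 18 h at 37 C/5% CO2, dye-loaded 1 h at 37 C; compounds in DMSO added by pin tool (agonist mode). Intracellular calcium flux read as kinetic fluorescence on FDSS over 2 min at 1 s intervals.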

Assay [13] addresses Muscarinic acetylcholine receptor M1 (Homo sapiens) (UniProt P11229). Description: Cholinergic receptor muscarinic 1 (CHRM1) small molecule antagonists, cell-based qHTS assay (AID 1963588). Note: nearly all actives have a fitted effect of over 40% in size. In short, it runs like this: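 Compounds were tested at 15 concentrations in three independent runs. Dye-loaded CHRM1-CHO cells were exposed 5 min at room temperature before stimulation by acetylcholine added at 50nM. Intracellular calcium was read kinetically on FDSS for 3 min.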

Assay [14] has the same target. Description: Cholinergic receptor muscarinic 1 (CHRM1) small molecule agonists, cell-based qHTS assay (AID 1963589). Note: nearly all actives have a fitted effect of over 35% in size. An outline of the steps: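 Kinetic fluorescence (1 s intervals) of calcium-sensitive dye in human M1 CHO cells after compound addition; cells pre-incubated 18 h at 37 C/5% CO2 and dye-loaded 1 h.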
Assay [15] can be described thus: cAMP Responsive Elements (CRE) small molecule agonists, cell-based qHTS assay (AID 1963590). In short, it runs like this:
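Test agents in DMSO were incubated 3 h at 37 C/5% CO2 with CRE-bla HEK 293T cells seeded 18 h earlier; LiveBLAzer B/G FRET substrate was added and read after 2 h at room temperature.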

A short description of assay [16]: cAMP Responsive Elements (CRE) small molecule antagonists, cell-based qHTS assay (AID 1963591; active = well fitted inhibition curve with a large enough effect in the signal ratio in the repeat runs, not every such curve was filed as active; the % refers to the signal ratio). In short, it runs like this: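 Reporter line CRE-bla HEK 293T in dialyzed-FBS DMEM; cells preincubated 18 h, treated 3 h with compound plus NKH477 (0.25 uM final); LiveBLAzer FRET, 2 h RT.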
For assay [17], the target named is Beta-2 adrenergic receptor (Homo sapiens) (UniProt P07550). Description: Adrenergic beta2 receptor (ADRB2) small molecule antagonists, cell-based qHTS assay (AID 1963592). Note: series mostly up to about 92 µM; nearly all actives have a fitted effect of over 50% in size. An outline of the steps:
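Assay format: CHO-ADRB2 cells, 18-20hr seeding at 37C/5% CO2, then compound plus 1nM isoproterenol agonist mix for 0.5hr RT. Homogeneous time-resolved fluorescence cAMP detection after 1hr, expressed as 665/615 nm ratio.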

Assay [18] concerns the target D(2) dopamine receptor (Homo sapiens) (UniProt P14416). Nature of the assay: Dopamine D2 receptor (DRD2) small molecule agonists, cell-based qHTS assay (AID 1963594). Note: nearly all actives have a fitted effect of over 35% in size. An outline of the steps:
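HEK293 cells stably expressing DRD2 were cultured 24 h at 37 C, then given Ro20-1724 (0.1 mM final) and compounds for 10 min at room temperature. NKH477 (200nM) was then added for 30 min. cAMP was read by HTRF.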

For assay [19] the target is unchanged. Description: Dopamine D2 receptor (DRD2) small molecule antagonists, cell-based qHTS assay (AID 1963595; active = well fitted inhibition curve with a large enough effect in the signal ratio in the repeat runs, with a control signal flat; the % refers to the signal ratio). An outline of the steps:
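HTRF cAMP read-out at 665 and 620 nm emission (340 nm excitation). Antagonist mode: compounds were tested against 12 nM quinpirole in DRD2-HEK293 cells, with 200 nM NKH477 raising cAMP and 0.1 mM Ro20-1724 blocking its breakdown.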

A short description of assay [20]: p53 small molecule agonists, cell-based qHTS assay with rat liver microsomes (AID 1963578). In short, it runs like this:
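Read-out is beta-lactamase reporter fluorescence (LiveBLAzer, 2 h, room temperature, dark) in p53RE-bla cells treated 16 h at 37 C with compound, rat liver microsomes and NADPH, both 0.5 mg/mL final.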

Several values for one entry are separate records, joined by “and”; a condition that tells them apart may be missing. Identical values can stand only once. Results filed as inconclusive are left out. Activity calls are given as the source filed them. Unless noted, calls come from the whole dose curve.

Sequence of 5-hydroxytryptamine receptor 2A (Homo sapiens) (P28223 whole entry, looked up): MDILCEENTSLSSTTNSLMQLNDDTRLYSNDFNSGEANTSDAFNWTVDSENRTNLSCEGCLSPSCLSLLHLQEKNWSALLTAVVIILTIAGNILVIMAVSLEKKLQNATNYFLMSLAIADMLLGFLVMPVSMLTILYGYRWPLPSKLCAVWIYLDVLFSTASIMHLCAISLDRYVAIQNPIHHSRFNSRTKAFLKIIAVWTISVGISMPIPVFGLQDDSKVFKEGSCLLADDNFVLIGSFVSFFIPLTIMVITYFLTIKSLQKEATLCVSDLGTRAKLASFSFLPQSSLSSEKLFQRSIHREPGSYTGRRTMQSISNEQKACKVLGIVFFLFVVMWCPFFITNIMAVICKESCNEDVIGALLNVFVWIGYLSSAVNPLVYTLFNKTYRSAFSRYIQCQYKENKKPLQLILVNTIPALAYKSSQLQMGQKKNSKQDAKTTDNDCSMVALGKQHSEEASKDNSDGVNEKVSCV
Sequence of KiSS-1 receptor (Homo sapiens) (Q969F8 whole entry, looked up): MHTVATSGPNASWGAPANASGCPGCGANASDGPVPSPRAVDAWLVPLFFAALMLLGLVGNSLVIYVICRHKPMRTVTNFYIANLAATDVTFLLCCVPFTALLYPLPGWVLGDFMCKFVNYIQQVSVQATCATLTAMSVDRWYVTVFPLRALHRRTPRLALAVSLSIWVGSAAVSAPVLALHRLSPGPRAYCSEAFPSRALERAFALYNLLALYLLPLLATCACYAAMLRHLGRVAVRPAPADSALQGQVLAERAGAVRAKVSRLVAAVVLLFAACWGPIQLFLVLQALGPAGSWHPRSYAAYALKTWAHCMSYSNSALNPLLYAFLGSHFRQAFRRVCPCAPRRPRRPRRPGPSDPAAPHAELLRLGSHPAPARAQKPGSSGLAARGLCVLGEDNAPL
Sequence of Muscarinic acetylcholine receptor M1 (Homo sapiens) (P11229 whole entry, looked up): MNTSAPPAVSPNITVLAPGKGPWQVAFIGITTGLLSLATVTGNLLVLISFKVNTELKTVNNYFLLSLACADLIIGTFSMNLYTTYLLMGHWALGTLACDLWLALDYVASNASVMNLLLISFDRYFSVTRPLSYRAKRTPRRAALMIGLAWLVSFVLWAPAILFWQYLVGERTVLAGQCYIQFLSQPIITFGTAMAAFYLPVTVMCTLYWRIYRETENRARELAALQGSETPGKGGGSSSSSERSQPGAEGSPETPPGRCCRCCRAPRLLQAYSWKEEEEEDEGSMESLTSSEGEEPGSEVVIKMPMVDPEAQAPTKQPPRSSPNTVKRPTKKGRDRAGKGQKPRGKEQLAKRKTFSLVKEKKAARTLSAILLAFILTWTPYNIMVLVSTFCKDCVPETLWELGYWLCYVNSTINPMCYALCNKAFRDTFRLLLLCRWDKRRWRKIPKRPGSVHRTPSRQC
Sequence of Gonadotropin-releasing hormone receptor (Homo sapiens) (P30968 whole entry, looked up): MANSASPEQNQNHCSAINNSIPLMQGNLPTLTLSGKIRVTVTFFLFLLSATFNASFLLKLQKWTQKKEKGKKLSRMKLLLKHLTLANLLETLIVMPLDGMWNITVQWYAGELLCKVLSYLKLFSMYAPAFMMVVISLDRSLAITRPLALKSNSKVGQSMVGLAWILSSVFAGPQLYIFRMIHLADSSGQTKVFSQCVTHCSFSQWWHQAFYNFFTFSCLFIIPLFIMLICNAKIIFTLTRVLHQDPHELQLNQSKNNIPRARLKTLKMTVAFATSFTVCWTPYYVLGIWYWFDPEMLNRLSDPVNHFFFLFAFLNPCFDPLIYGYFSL
Sequence of Beta-2 adrenergic receptor (Homo sapiens) (P07550 whole entry, looked up): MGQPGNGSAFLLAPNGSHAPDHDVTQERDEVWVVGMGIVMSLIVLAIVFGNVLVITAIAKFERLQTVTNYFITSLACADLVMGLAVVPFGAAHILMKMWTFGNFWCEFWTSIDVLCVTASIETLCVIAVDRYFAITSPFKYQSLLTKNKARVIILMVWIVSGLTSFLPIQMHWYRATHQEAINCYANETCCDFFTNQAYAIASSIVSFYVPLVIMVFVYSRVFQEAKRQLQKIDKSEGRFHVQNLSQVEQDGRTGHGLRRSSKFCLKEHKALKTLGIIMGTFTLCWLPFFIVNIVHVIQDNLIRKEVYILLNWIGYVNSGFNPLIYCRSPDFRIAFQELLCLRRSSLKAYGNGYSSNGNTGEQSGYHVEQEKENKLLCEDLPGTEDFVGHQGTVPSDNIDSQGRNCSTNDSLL
Sequence of D(2) dopamine receptor (Homo sapiens) (P14416 whole entry, looked up): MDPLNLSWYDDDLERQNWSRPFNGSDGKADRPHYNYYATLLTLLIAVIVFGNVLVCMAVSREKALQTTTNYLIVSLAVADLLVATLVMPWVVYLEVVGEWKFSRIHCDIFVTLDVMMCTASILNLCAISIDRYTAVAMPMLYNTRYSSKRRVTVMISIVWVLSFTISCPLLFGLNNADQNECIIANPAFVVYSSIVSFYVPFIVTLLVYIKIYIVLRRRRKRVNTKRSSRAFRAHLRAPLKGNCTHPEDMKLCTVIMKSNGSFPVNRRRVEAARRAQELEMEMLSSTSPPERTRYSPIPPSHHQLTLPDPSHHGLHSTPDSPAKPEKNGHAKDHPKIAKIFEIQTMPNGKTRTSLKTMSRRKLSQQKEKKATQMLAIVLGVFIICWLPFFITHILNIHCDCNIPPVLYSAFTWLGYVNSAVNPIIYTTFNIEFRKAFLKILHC

As for `NS(=O)(=O)O`, the Potency result in assay [1], in [2], in [3], in assay [4], in [5] and in assay [6] was “inactive” in each case. Moreover, the Potency entry in assay [7], in assay [8], in assay [9], in [10], in [11] and in assay [12] was “inactive” each time. Also, the Potency result in assay [13], in assay [14], in assay [15], in assay [16], in assay [17] and in assay [18] was “inactive” throughout. The Potency result in assay [19] is “inactive”.
In the case of `NC(=O)OCC(COC(N)=O)c1ccccc1`, the Potency entry in [1], in [2], in [3], in [4], in [5] and in [6] was “inactive” each time. Besides, the Potency result in assay [20], in assay [8], in assay [9], in [10], in assay [12] and in assay [13] was “inactive” each time. Also, the Potency entry in assay [14], in assay [15], in assay [16], in assay [17] and in [19] was “inactive” each time.
As for `CC#C[C@]1(O)CC[C@H]2[C@@H]3CCC4=CC(=O)CCC4=C3[C@@H](c3ccc(N(C)C)cc3)C[C@@]21C`, the Potency entry in [1], in assay [2], in assay [3], in assay [4], in assay [5] and in assay [6] was “inactive” each time. Also, the Potency result in assay [20], in [7], in assay [9], in assay [17], in assay [18] and in assay [19] was “inactive” each time.
In the case of `O=C(Nc1ccccc1SSc1ccccc1NC(=O)c1ccccc1)c1ccccc1`, the Potency in [1] was 6.14 µM (active) and 6.11 µM (active); in [2] it was 4.88 µM (active) and 6.11 µM (active). Further, the Potency result in assay [3], in assay [4], in assay [5], in assay [6], in assay [7] and in assay [8] was “inactive” throughout. Further, the Potency result in assay [9], in assay [10], in [11], in assay [12], in assay [13] and in assay [14] was “inactive” throughout. Besides, the Potency entry in [17], in assay [18] and in [19] was “inactive” each time.
With `CCCCCCCC/C=C\CCCCCCCC(=O)O`, the Potency result in assay [1], in [2], in assay [3], in assay [4], in assay [5] and in [6] was “inactive” each time. The Potency result in assay [20], in assay [8], in [9], in assay [10], in assay [11] and in [12] was “inactive” in each case. The Potency entry in assay [13], in [14], in [15], in assay [16], in assay [17] and in assay [18] was “inactive” in each case. Besides, the Potency result in [19] was “inactive”.
In the case of `OC(CCl)CCl`, the Potency result in [1], in [2], in assay [3], in assay [4], in [5] and in assay [6] was “inactive” in each case. Besides, the Potency result in assay [20], in assay [8], in assay [9], in assay [11], in assay [12] and in assay [14] was “inactive” throughout. Moreover, the Potency entry in [15], in assay [16], in assay [17], in assay [18] and in [19] was “inactive” throughout.
Turning to `COCN(COC)c1nc(N(COC)COC)nc(N(COC)COC)n1`, the Potency entry in assay [1], in [2], in [3], in [4], in assay [5] and in assay [6] was “inactive” in each case. Also, the Potency result in assay [20], in assay [7], in assay [10], in assay [11], in assay [12] and in assay [13] was “inactive” in each case. For the same molecule, the Potency result in assay [14], in assay [15], in assay [16], in assay [17], in [18] and in assay [19] was “inactive” each time.

The values are drawn from PubChem BioAssay (Tox21).
